# Data taken from publication PMC8384837, “Expanding the binding specificity for RNA recognition by a PUF domain”.
# Biological target: PUM1 PUF domain R3-RVK (Homo sapiens, UniProt Q14671 828-1176, C935R;R936V;Q939K)
# Assay: yeast three-hybrid, YBZ-1, SC-Leu-His + 0.5 mM 3-AT, 4 days
# Settings: tags: N-Gal4 AD-HA kept; label: inside an RPR1-promoter hybrid RNA with tandem MS2 sites; ssRNA
# Summary of the method: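 Repeat regions from input (SC-Leu) and selection (SC-Leu-His + 0.5 mM 3-AT) plates were PCR-amplified and Illumina-sequenced after four days of growth. The cells were strain YBZ-1 with a LexA–MS2 coat fusion and a HIS3 reporter, co-expressing Pumilio-1 PUF domain libraries and matching RNA elements from a centromeric plasmid. The interaction score is the log change in variant frequency from input to selection, taken in log2 with a pseudocount of 1 for absent variants.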
# PUM1 PUF domain R3-RVK, sequence (Q14671 828-1176 C935R/R936V/Q939K): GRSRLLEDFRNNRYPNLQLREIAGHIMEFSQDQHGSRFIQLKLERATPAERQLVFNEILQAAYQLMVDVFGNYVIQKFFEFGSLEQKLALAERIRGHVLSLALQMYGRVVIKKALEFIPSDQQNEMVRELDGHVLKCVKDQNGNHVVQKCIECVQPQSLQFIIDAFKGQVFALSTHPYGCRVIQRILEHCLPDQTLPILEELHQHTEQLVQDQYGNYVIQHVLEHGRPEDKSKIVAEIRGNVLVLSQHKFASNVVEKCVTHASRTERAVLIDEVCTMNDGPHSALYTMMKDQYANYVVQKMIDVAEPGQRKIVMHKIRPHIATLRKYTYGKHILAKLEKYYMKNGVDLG
row,Sequence,binding signal
1,GGCUAGAACUAGUGGAUCCCCCGGCGCCCGGCGGCUCGAGCCCGGGUAAGUGUAAAUAGUCUGCAUGCCGCCGGGCGCCAUGCCUGCAGGUCGACUCUAGAAAACAUG,2.2 log2 enrichment (interaction score)
2,GGCUAGAACUAGUGGAUCCCCCGGCGCCCGGCGGCUCGAGCCCGGGUAAGUGUAAGUAGUCUGCAUGCCGCCGGGCGCCAUGCCUGCAGGUCGACUCUAGAAAACAUG,2.53 log2 enrichment (interaction score)
3,GGCUAGAACUAGUGGAUCCCCCGGCGCCCGGCGGCUCGAGCCCGGGUAAGUGUAAUUAGUCUGCAUGCCGCCGGGCGCCAUGCCUGCAGGUCGACUCUAGAAAACAUG,5.35 log2 enrichment (interaction score)
